# HttQ103 aggreg: qHTS Multiplex Assay to Identify Dual Action Probes in a Cell Model of Huntington: Aggregate Formation (GFP) | Potency, µM (top dose mostly 46.1 µM), hits mostly inhibitors | PC12 HttQ103-GFP aggregates, Acumen cytometry, 40 h | 1.1% of 220,000 active; further: nearly all actives have a fitted effect of over 60% in size
#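 PC12/HTTQ103-GFP, ecdysone-inducible; teb 100 nM; cpd qHTS titration; GFP aggregates read on laser cytometer, Ex 488/Em 500-530 nm.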
# IDH1 R132H inh: qHTS for Inhibitors of mutant isocitrate dehydrogenase 1 (IDH1): qHTS; IDH1-R132H enzyme, NADPH consumption, diaphorase/resazurin fluorescence; Isocitrate dehydrogenase [NADP] cytoplasmic (Homo sapiens), O75874; 0.093% of 390,000 active; Potency, µM (series often up to 76.6 µM), most hits filed as inhibitors; AID 602179, 2012; further: nearly all actives have a fitted effect of over 65% in size
#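 IDH1-R132H (0.5 ug/mL dispensed) in pH 7.5 Tris buffer was preincubated 30 min with compound, then given a substrate mix of 0.016 mM NADPH and 2 mM alpha-KG for 80 min at room temperature; remaining NADPH was read by diaphorase/resazurin fluorescence.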
# NPSR antagonist: qHTS Assay for Antagonists of the Neuropeptide S Receptor: cAMP Signal Transduction | 1% of 220,000 active | CHO-NPSR cells, cAMP TR-FRET, antagonist mode | Potency, µM (series often up to 38.3 µM), hits mostly inhibitors | AID 1461, 2008 | Q6W5P4; further: nearly all actives have a fitted effect of over 50% in size
# Target sequence (Q6W5P4 whole entry, looked up): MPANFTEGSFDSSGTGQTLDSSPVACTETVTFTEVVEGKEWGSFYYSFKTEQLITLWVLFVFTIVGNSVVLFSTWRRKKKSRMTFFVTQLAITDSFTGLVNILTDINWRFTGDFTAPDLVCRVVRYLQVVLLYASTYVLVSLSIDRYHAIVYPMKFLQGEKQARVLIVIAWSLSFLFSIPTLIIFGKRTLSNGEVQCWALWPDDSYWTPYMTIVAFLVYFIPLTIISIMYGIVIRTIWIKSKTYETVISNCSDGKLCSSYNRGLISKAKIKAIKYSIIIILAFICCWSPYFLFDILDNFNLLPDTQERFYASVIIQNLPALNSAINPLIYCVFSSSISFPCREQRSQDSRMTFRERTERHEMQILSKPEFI
# HTT ATP protect: qHTS Multiplex Assay to Identify Dual Action Probes in a Cell Model of Huntington: Cytoprotection (ATP) | PC12 HTT-Q103 induced, cytoprotection, ATP luminescence, 40 h | Potency, µM (doses to about 56.4 µM), usual class: activators | AID 1471, 2008 | 0.14% of 230,000 active; further: nearly all actives have a fitted effect of over 45% in size
#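 Quantitative HTS on tebufenozide-induced (100 nM) PC12 cells expressing HTTQ103 exon 1–GFP; compounds tested as a concentration series; survival measured via cellular ATP.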
# AT treatment: qHTS Assay for Identifying a Potential Treatment of Ataxia-Telangiectasia; F2112 A-T fibroblasts, KAP-1 phosphorylation AlphaLISA; neocarzinostatin DNA damage 30 min before lysis; Potency, µM (doses to about 57.5 µM), usual class: activators; 0.19% of 320,000 active; further: nearly all actives have a fitted effect of over 45% in size
#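 ATM-like activity read as KAP-1 phosphorylation via AlphaLISA donor/acceptor antibody pairs after lysis and 6 hr at 25C. Cells were ATM-null patient fibroblasts (F2112, hTERT), dosed 60 min, then exposed to the DSB inducer NCS for 30 min.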
# Resorufin autofl: qHTS for Inhibitors of mutant isocitrate dehydrogenase 1 (IDH1): Cherrypicks Autofluorescence Interference | shares compounds with IDH1 R132H inh | Resorufin detection reagent fluorescence interference, cell-free | inhibition of signal, % at 51.2 µM | 750 tested, under 10 active
# WT IDH1 inh: qHTS for Inhibitors of mutant isocitrate dehydrogenase 1 (IDH1): Cherrypicks in WT IDH1 | shares compounds with IDH1 R132H inh | Potency, µM (top dose mostly 115 µM), most hits filed as inhibitors | AID 623995, 2012 | 9% of 750 active | WT IDH1 enzyme, NADPH diaphorase/resazurin fluorescence; further: nearly all actives have a fitted effect of over 55% in size
# mIDH1 confirm: qHTS for Inhibitors of mutant isocitrate dehydrogenase 1 (IDH1): Confirmation of Cherrypicks; shares compounds with IDH1 R132H inh; IDH1 R132H enzyme, NADPH diaphorase/resazurin fluorescence; Potency, µM (highest dose often 76.6 µM), hits mostly inhibitors; 83% of 750 active; AID 624002, 2012; further: nearly all actives have a fitted effect of over 50% in size
# A number is an active result; – = inactive; ? = inconclusive; · = not tested or not shown; [ ] = remark or other dose. Shown are actives, neighbours in structure and some others; about 1.1% of the full set was active somewhere. The call rests on the fitted dose curve; in most records, active means well fitted curve in the direction sought with a large enough effect; inconclusive means small, poorly fitted or top-dose-only effect, or another doubt; inactive means no such curve, though single readings can be large; an effect the other way counts as inactive or inconclusive.
SMILES,HttQ103 aggreg,IDH1 R132H inh,NPSR antagonist,HTT ATP protect,AT treatment,Resorufin autofl,WT IDH1 inh,mIDH1 confirm
CC[C@H](CO)NC(=O)[C@H]1C=C2c3cccc4[nH]cc(c34)C[C@H]2N(C)C1,·,·,·,–,·,·,·,·
CC(=O)Nc1ccc(C(=O)OCC(=O)Nc2ccc(Cl)cc2C(=O)c2ccccc2)cc1,–,?,–,–[10 µM],–,·,·,·
CCOC(=O)c1c(/N=C/c2c(O)n(-c3cccc(C)c3)c(=O)[nH]c2=O)sc2c1CCCC2,–,?,–,–[10 µM],–,–,–,11.2µM
O=C(COC(=O)c1ccc(O)cc1)Nc1ccc(Cl)cc1C(=O)c1ccccc1,–,58.5µM,–,–[10 µM],–,–,–,35.5µM
O=C(O)[C@H]1C2c3ccccc3C(c3ccccc32)[C@@H]1C(=O)NCC1CC1,·,·,·,–[10 µM],·,·,·,·
Cc1ccc(-n2nc3c(=O)n(CC(=O)NCC(C)c4ccccc4)nc(C)c3c2C)cc1 (stereo not given),·,?,·,·,·,–,–,–
CC1(C)CCC(C)(C)c2c1ccc(O)c2Cc1c(O)ccc2c1C(C)(C)CCC2(C)C,·,·,·,–[10 µM],·,·,·,·

# Screening data as filed in PubChem.
